# High-throughput results as filed in PubChem.
# Only some compounds are listed: those with a hit (about 7.7% of all), similar ones and a draw of the others.
# RE007 growth inh: less growth of the S. pombe RE007 Vpr strain; S. pombe RE007 Vpr strain, BacTiter-Glo ATP luminescence, 24 h; Potency, µM (titrated, usually from 92.2 µM), for the others: at the highest dose activity change, negative = less growth, most hits filed as inhibitors; 360,000 tested, 0.21% active; AID 651644; active means well fitted falling curve with a large enough effect; inconclusive means small, poorly fitted or top-dose-only effect; inactive means no such curve, though single readings can be large or run the other way; further: potency means the concentration at half of the fitted maximal effect; nearly all actives have a fitted effect of over 50% in size
#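 Fission yeast strain RE007, carrying one chromosomally integrated HIV-1 vpr copy, was seeded at OD 0.01 in PMG+AL medium with 23 nL pinned compound. After 24 h at 30 °C and 99% humidity, viability was read by BacTiter-Glo luminescence.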
# FBPA Giardia inh: Giardia lamblia aldolase inhibition. purified Giardia FBPA. 290,000 tested, 0.71% active. A8B2U2. Potency, µM (doses to about 59.6 µM), inactives show at the highest dose activity, negative = inhibition, most hits filed as inhibitors; further: potency means the concentration at half of the fitted maximal effect; nearly all actives have a fitted effect of over 55% in size
# Target sequence (A8B2U2 whole entry, looked up): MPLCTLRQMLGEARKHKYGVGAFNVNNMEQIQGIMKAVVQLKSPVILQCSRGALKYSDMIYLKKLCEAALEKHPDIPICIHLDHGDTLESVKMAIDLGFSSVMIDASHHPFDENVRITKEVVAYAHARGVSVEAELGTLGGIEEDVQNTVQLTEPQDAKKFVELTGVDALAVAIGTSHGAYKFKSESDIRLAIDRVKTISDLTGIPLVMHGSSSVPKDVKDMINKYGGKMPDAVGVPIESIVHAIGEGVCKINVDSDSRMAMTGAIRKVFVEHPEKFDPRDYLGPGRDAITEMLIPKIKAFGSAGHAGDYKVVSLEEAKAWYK
#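 40 nM FBPA preincubated 10 min at RT with compound (up to 57.5 uM final), then substrate plus GAPDH/TPI/NAD/arsenate coupling and diaphorase/resazurin added. Fluorescence read after 20 min at RT, 525/598 nm.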
# HCMV inh: inhibitors of human cytomegalovirus; AID 1259415; activity change, negative = inhibition, % at 57.5 µM; HFF cells, HCMV-luciferase reporter, 72 h; stronger effect = lower value; 410,000 tested, 4.5% active; in the data active means activity change below about -60%; inconclusive means no clear call, values can overlap the other calls; inactive means above about -39%
#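 After 16 h attachment at 37C, HFF cells received test compound and HCMV-luciferase (1 PFU/cell); reporter luminescence read 72 h later, data normalized against buffer-only and known inhibitor Salinomycin.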
# TbPYK inhibitor: blocks Trypanosoma brucei pyruvate kinase | Q57TT1 | TbPYK enzyme, Kinase-Glo Plus ATP luminescence, 45 min | Potency, µM (series often up to 76.8 µM), inactives show at the highest dose activity, negative = inhibition, usual class: inhibitors | 410,000 tested, 0.12% active | AID 624173; further: potency means the concentration at half of the fitted maximal effect; nearly all actives have a fitted effect of over 50% in size
#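 Enzyme and substrate buffer are dispensed first and compound is pin-transferred. ADP at 130 uM final then starts the reaction, which runs 45 min at room temperature. Detection reagent is added for 10 min before luminescence is imaged.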
# FMDV antiviral: blocks foot and mouth disease virus; FMDV antiviral cell-based qHTS; Potency, µM (titrated, usually from 57.9 µM), for inactives: top-dose activity change, negative = inhibition, actives largely listed as inhibitors; 410,000 tested, 1.2% active; AID 1159524; calls by dose curve; tested in HEK293T cells; further: read-out not given here; potency means the concentration at half of the fitted maximal effect; nearly all actives have a fitted effect of over 45% in size
# Sm TGR inh: inhibitors of Schistosoma mansoni thioredoxin glutathione reductase | purified TGR, DTNB reduction, TNB absorbance 405 nm | AID 485364 | Potency, µM (highest dose often 114 µM), inactives show at the highest dose activity change, negative = inhibition, actives largely listed as inhibitors | 360,000 tested, 3% active; further: potency means the concentration at half of the fitted maximal effect; nearly all actives have a fitted effect of over 60% in size
#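 First, TGR (20 nM dispensed) and NADPH were mixed with compound. Second, a 15 min room-temperature incubation followed. Third, further NADPH and then DTNB were added to start the reaction. Finally, TNB absorbance was monitored kinetically.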
# Active calls of the source: *; ? = inconclusive; · = not tested or not shown; ! = a repeat was not active; [ ] = remark or other dose. Unless noted, the call rests on the fitted dose curve; in most records, active means well fitted curve in the direction sought with a large enough effect; inconclusive means small, poorly fitted or top-dose-only effect, or another doubt; inactive means no such curve, though single readings can be large; an effect the other way counts as inactive or inconclusive. On the % scale 0 is the no-effect control and ±100 the full control effect.
SMILES,RE007 growth inh,FBPA Giardia inh,HCMV inh,TbPYK inhibitor,FMDV antiviral,Sm TGR inh
CCOC(=O)C1=C(C)N=c2s/c(=C/c3ccccc3)c(=O)n2C1c1ccc(OC)c(OC)c1 (stereo not given),0%,1%,33,-4%,?,12%
Nc1cc(C(=O)OCC(=O)N2CCC(Cc3ccccc3)CC2)ccc1Cl,-7%,·,-65*,-22%,-18%,3%
O=C1c2cccc3c(N4CCCCC4)ccc(c23)C(=O)N1CCO,-24%,0%,17,-1%,6%,4%
Cc1noc(C)c1COC(=O)c1ccc(S(=O)(=O)NCc2ccco2)cc1,7%,6%,6,-4%,?,40µM*
C[C@@H]1CCCCO[C@@H](CN(C)Cc2ccc(Cl)c(Cl)c2)[C@@H](C)CN([C@H](C)CO)C(=O)c2cc(NC(=O)CCC(F)(F)F)ccc2O1,10%,·,-60*,2%,-21%,·
COc1ccc(CCNC(=O)c2ccc3c(c2)N(Cc2ccc(F)cc2)C(=O)CS3)cc1OC,·,·,-66*,2%,?,1%
CC1CCc2c(sc(NC(=O)Cn3cnc([N+](=O)[O-])n3)c2C(N)=O)C1 (stereo not given),-13%,0%,-62*,-2%,-13%,4%
C[N+]1(C)CCN(C[C@@](O)(c2ccccc2)C2CCCCC2)CC1,·,·,·,5%,·,·
COc1ccccc1Nc1nc(N)nc(CN2CCOCC2)n1,-5%,-24%,34,-5%,-2%,?
CCOc1cc(CNc2ccc(O)cc2)cc(Br)c1OCc1ccccc1,·,·,-104*,-34%,?,-1%
COC(=O)C1CCN(Cc2ccc3c(c2)CN(C(=O)c2cc(-c4ccc(C)o4)[nH]n2)CCO3)CC1,·,·,·,·,-8%,·
Cc1ccc(C(=O)Nc2nc(-c3ccco3)c(-c3ccco3)s2)o1,26%,·,13,-17%,-20%,4.5µM*
CCN1CCCC1CNC(=O)c1cnn(-c2ncc3c(n2)-c2ccc(OC)cc2CC3)c1C1CC1 (stereo not given),·,·,·,·,-8%,·
CC1=C(C(N)=O)C(c2cccc(C)c2)n2nc(-c3ccc(Cl)cc3)nc2N1 (stereo not given),·,·,139,4%,-5%,2%
Cc1nn(-c2ccccc2)c(C)c1/C=N/NC(=O)CSc1nc2ccccc2c(=O)n1-c1ccc(Br)cc1,-15%,7%,-8,3%,-7%,8%
COC(=O)C1=C(C)NC2=C(C(=O)CCC2)C1c1ccsc1 (stereo not given),·,-4%,·,·,·,6%
O=C(Nc1ccc(OC(F)(F)F)cc1)Nc1cccc([N+](=O)[O-])c1,3%,-14%,-104*,-3%,-4%,-10%
CC(=O)NCc1ccc2[nH]c(C)cc2c1,6%,?,33,-5%,1%,40µM*
Cc1ccc(CNC(=O)CCCn2nc(C)c3c(C)n(-c4ccccc4)nc3c2=O)cc1,-13%,·,?,4%,7.1µM*!,-7%
COc1cccc(Nc2nc(-c3ccccc3)c3cc(C)ccc3n2)c1,·,·,-36,4%,-20%,14%
Cc1[nH]c2ccccc2c1CC(=O)O,9%,0%,71,0%,3%,45µM*
CSc1nc(N)nc(SCC(=O)Nc2cccc(F)c2)c1C#N,·,-4%,-65*,-21%,?,-4%
CCOC(=O)COc1ccc2ccccc2c1/C=C/[N+](=O)[O-],-1%,-28%,-99*,-19%,13µM*,?
COc1ccc(NC(=O)c2nc(S(=O)(=O)Cc3cccc(C)c3)ncc2Cl)c(OC)c1,-11%,·,-79*,-6%,3.2µM*,8%
COc1ccc2cc3cc(C(=O)N4CCN(c5ccccc5F)CC4)oc3nc2c1,·,·,-11,-7%,-17%,1%
SMILES,RE007 growth inh,FBPA Giardia inh,HCMV inh,TbPYK inhibitor,FMDV antiviral,Sm TGR inh
CCC1(C)Cc2nc(Cl)c(C#N)cc2CO1 (stereo not given),2%,5%,?,3%,-22%,?
COc1cccc(CN2CCN3C(C(=O)Nc4ccccc4)=COC3=NC2=O)c1,·,·,-62*,·,·,·
CC1=CC(C)(C)n2c(O)c(C3=NC(=S)NC3=O)c3cc(OC(=O)c4cccc5ccccc45)cc1c32,11%,-2%[12.9 µM],-72*,0%,?,9%
C/C(=N\NC(=O)c1cc(-c2cccs2)nc2ccccc12)c1ccccn1,9%,?,-101*,-8%,?,8%
Cc1ccc(CCNC(=O)CN2C(=O)COc3ccc(S(=O)(=O)N4CCCC4)cc32)cc1,·,·,-87*,0%,-7%,8%
CCOC(=O)N1CCN(S(=O)(=O)c2ccc(C(=O)Nc3sc4c(c3C(=O)OC)CCN(C)C4)cc2)CC1,-13%,·,-62*,7%,-12%,0%
CC(C)COc1ccc(C(=O)N(CC(=O)Nc2ccccc2C(F)(F)F)Cc2ccco2)cc1,17%,·,-18,-2%,-28%,-4%
Cc1nc2sc(C(c3ccco3)N3CCC(C)CC3)c(O)n2n1 (stereo not given),-7%,-26%,27,-16%,-16%,45µM*
O=C(N/N=C/c1ccc(Cl)cc1)c1n[nH]c2c1CCCC2,13%,4%,-91*,3%,66%,16%
CC(/C=N/NC(=O)c1cc(-c2ccncc2)nc2ccccc12)=C\c1ccco1,-2%,?,·,-3%,-26%,-18%
CC1=C(c2ccc(Cl)cc2)S(=O)(=O)NC1=NCCCN1CCN(c2cc(C)ccc2C)CC1,·,·,-100*,-4%,?,-1%
CN(C)c1ccc(C=C2C=Cc3ccccc32)cc1,-30%,·,2,-7%,-1%,·
O=C(Nc1ccc(N2CCCC2)c(Cl)c1)c1ccco1,?,-18%,-90*,-3%,·,-28%
COc1ccc(C2/C=C\CN(C(=O)C3CC3)C(Cc3ccccc3)C(=O)N2Cc2ccc(F)cc2)cc1 (stereo not given),·,-5%,·,·,·,·
Cc1cc(CN(C)C(=O)CC2C(=O)NCCN2Cc2c(F)cccc2Cl)n[nH]1 (stereo not given),-6%,-20%,-32,-5%,-6%,40µM*
Cc1cc(C)cc(OCC(=O)NNC(=O)c2ccccn2)c1,?,·,-97*,2%,-12%,-1%
COc1ccc(CCNc2nc(-c3ccc(O)cc3)cs2)cc1OC,-15%,-11%,?,-12%,?,-26%
O=C(O)c1cccc(Cn2c(Cl)c(/C=N/Nc3ccccc3)sc2=O)c1,19%,10%,·,-27%,8%,3.5µM*
Cc1cccc(N(C)C(=O)c2cc3c(=O)oc4ccc(C)cc4c3s2)c1,·,·,-12,2%,3%,-7%
COCC1CCCN(Cc2cn(Cc3ccccc3)nc2-c2cc3ccccc3o2)C1 (stereo not given),-4%,0%,-78*,-2%,-13%,3%
O=C(N/N=C/c1ccc([N+](=O)[O-])s1)c1ccccc1Br,-1%,·,-77*,7%,·,?
COc1ccc(CN2CCc3c(c(=O)n4ncc(C(=O)N5CCN(c6ccccc6F)CC5)c4n3C)C2)cc1,·,·,?,3%,?,3%
